Test results published in ChEMBL document CHEMBL3988442, “University of Dundee, Small-Polar-MMV Screening Library” (2021).
The campaign covered roughly 48,000 compounds. About 13,000 (27%) showed an effect of 50% or more. The list shows a part of the results.

These compounds were tested on Wolbachia pipientis (assay: Anti-Wolbachia Cell-Based Screen). Settings: 5 µM.
Format: functional
Design: scale not given: in the data most compounds retested in dose-response had high values

Q: `O=C(NCC1SCCc2ccccc21)c1cscn1` (stereo unspecified) was tested. Which “Percent Effect” value did it give?
A: 1.343%

Q: With `CN1CCC(c2nnc3n2CCN(S(=O)(=O)c2ccccc2Cl)C3)CC1` as the compound, how does the “Percent Effect” value read?
A: 149.5%

Q: With `Cn1cccc1-c1cc(C(=O)N2CCCCC2c2ccc(F)cc2)[nH]n1` (stereo unspecified) as the compound, how does the “Percent Effect” value read?
A: 6.407%

Q: How did the “Percent Effect” value turn out when `CC1CCN(S(=O)(=O)c2cccn(CC(=O)NC3CCCC3)c2=O)CC1` was run?
A: -17.34%

Q: For `COc1ccccc1OCCNC(=O)NCc1nc(C)no1`, which “Percent Effect” value is on record?
A: -10.03%

Q: For `Cc1nccn1CCN(C)c1cc(C(C)C)nc2ccnn12`, which “Percent Effect” value is on record?
A: -21.61%

Q: With `COc1ccccc1C(=O)N1CC(=O)N(C2CCCCC2)CC(O)C1` (stereo unspecified) as the compound, how does the “Percent Effect” value read?
A: 104.3%

Q: With `CC[C@@H]1N(Cc2ccc(OC)cc2)CCC[C@]12CCC(=O)N2CCOC.O=C(O)C(F)(F)F` as the compound, how does the “Percent Effect” value read?
A: 91.26%

Q: For `Cc1ccc(C(NC(=O)Cc2nc3ncccn3n2)C2CC2)cc1` (stereo unspecified), which “Percent Effect” value is on record?
A: -15.47%

Q: With `Cc1cc(C)n(CC(C)NC2CCN(Cc3cccnc3)CC2)n1` (stereo unspecified) as the compound, how does the “Percent Effect” value read?
A: -17.52%

Q: Which “Percent Effect” value does the source give for `Cc1nn(C(C)C)c(C)c1NC(=O)c1cccnc1` here?
A: 6.145%

Q: `Cc1cc(CN(C)C(=O)CN2CC3(CCNCC3)OC2=O)n(C)n1` was tested. Which “Percent Effect” value did it give?
A: -5.459%

Q: `CN(Cc1ccc(F)cc1)CC1(O)CCN(C(=O)c2ccn(C)n2)C1` (stereo unspecified) was tested. Which “Percent Effect” value did it give?
A: 136.3%

Q: Which “Percent Effect” value does the source give for `CCn1cc(-c2cc(C(F)F)n3nc(CC(=O)O)nc3n2)cn1` here?
A: 108.3%

Q: Which “Percent Effect” value does the source give for `O=C(CN1CCOC1=O)N1CCC2(CCc3ccccc32)CC1` here?
A: -4.229%

Q: Which “Percent Effect” value does the source give for `CC(C)NC(=O)C1CN(Cc2ccsc2)Cc2ccnn2C1.O=C(O)C(F)(F)F.O=C(O)C(F)(F)F` (stereo unspecified) here?
A: 1.409%

Q: Which “Percent Effect” value does the source give for `NC(=O)Cn1cc(NC(=O)NCC2CCN(c3ccccc3)C2)cn1` (stereo unspecified) here?
A: 6.849%

Q: Which “Percent Effect” value does the source give for `c1csc(N2CCN(Cc3cc4n(n3)CCNC4)CC2)n1` here?
A: -2.451%

Q: For `CCCn1nc2c(cc1=O)CN(Cc1cc(C)on1)CC2`, which “Percent Effect” value is on record?
A: -1.057%

Q: How did the “Percent Effect” value turn out when `CCC[C@H]1CN(Cc2cscn2)C[C@@H]1NC(=O)C1(COC)CCC1` was run?
A: 6.083%

Q: How did the “Percent Effect” value turn out when `Cc1ccc(C2CN(C(=O)c3c(C)cc(C)[nH]c3=O)CCO2)c(C)c1` (stereo unspecified) was run?
A: 7.803%

Q: For `Cc1cc(C(=O)NCCN2CCCCCC2)nn1C(C)(C)C`, which “Percent Effect” value is on record?
A: 99.33%

Q: With `FC(F)(F)CN1CCC(CCNc2ncccn2)CC1` as the compound, how does the “Percent Effect” value read?
A: -5.19%

Q: For `CN1CC(=O)N(c2ccccc2)CC12CCN(Cc1cccnc1)C2.O=C(O)C(F)(F)F.O=C(O)C(F)(F)F.O=C(O)C(F)(F)F` (stereo unspecified), which “Percent Effect” value is on record?
A: -4.544%

Q: For `Cn1ccnc1-c1cccc(NC(=O)NCCCO)c1`, which “Percent Effect” value is on record?
A: -3.437%

Q: With `CN(C)CCCN(CCC#N)C(=O)Nc1ccc2[nH]ccc2c1` as the compound, how does the “Percent Effect” value read?
A: -1.012%

Q: With `O=C(Cn1nnc(-c2cc3ccccc3o2)n1)N1CCOCC1` as the compound, how does the “Percent Effect” value read?
A: -8.281%

Q: `COc1cccc(C2CCN(c3ccc4cc[nH]c4n3)C2)c1OC` (stereo unspecified) was tested. Which “Percent Effect” value did it give?
A: -24.45%

Q: How did the “Percent Effect” value turn out when `Nc1nc2c(c(N3CCCC(c4nnc5ccccn45)C3)n1)CCNC2` (stereo unspecified) was run?
A: -10.49%

Q: `Cc1ccc(C(=O)NCCCn2cncn2)c(=O)[nH]1` was tested. Which “Percent Effect” value did it give?
A: 0.33%

Q: With `CC(C)c1cc(NC(CO)CO)n2nccc2n1` as the compound, how does the “Percent Effect” value read?
A: 17.2%

Q: How did the “Percent Effect” value turn out when `O=C(c1ccn(-c2ccc(F)cc2)n1)N1CCCC(n2ccnc2)C1` (stereo unspecified) was run?
A: 97.03%

Q: Which “Percent Effect” value does the source give for `COC(=O)[C@@H]1Cc2ncn(C)c2CN1S(=O)(=O)c1cccs1` here?
A: -9.442%

Q: For `CCOc1ccc(NC(=O)NCC(C)(O)c2cccs2)cc1` (stereo unspecified), which “Percent Effect” value is on record?
A: 123.8%

Q: `O=C(NC1CCN(C(=O)C2CCCCC2)C1)c1ccncc1Cl` (stereo unspecified) was tested. Which “Percent Effect” value did it give?
A: 79.99%

Q: `CCOc1cc(NC(=O)N(C)Cc2ncnn2C)ccc1C` was tested. Which “Percent Effect” value did it give?
A: -12.81%

Q: With `Cn1c(Cn2ccnc2)nnc1C1CCCN(C2CCCCC2)C1` (stereo unspecified) as the compound, how does the “Percent Effect” value read?
A: -3.14%

Q: How did the “Percent Effect” value turn out when `CC(C)=CCC1(C(=O)O)CCCN(c2ccnc(N)n2)C1` (stereo unspecified) was run?
A: 0.6776%

Q: `COC(=O)c1cccc(CN(C)Cc2ncnn2C)c1C#N` was tested. Which “Percent Effect” value did it give?
A: -234%

Q: For `CC(NC(=O)OC(C)(C)C)c1nnc(S(=O)(=O)Cc2ccc(Cl)cc2)o1` (stereo unspecified), which “Percent Effect” value is on record?
A: 137.4%

Q: `CC(C)CCC1=NC2(CCN(C(=O)CN3CCCC3=O)CC2)C(=O)N1` was tested. Which “Percent Effect” value did it give?
A: 0.2617%

Q: `Cc1ncsc1CCN(C)C(=O)CN1CCOc2ccccc2C1` was tested. Which “Percent Effect” value did it give?
A: 0.429%

Q: For `Cc1ccc(NS(=O)(=O)c2cc(C(=O)O)oc2C)c(Br)c1`, which “Percent Effect” value is on record?
A: 0.9383%

Q: With `CCN1Cc2ccccc2CC2(CCN(C)CC2)C1=O` as the compound, how does the “Percent Effect” value read?
A: 106.4%

Q: Which “Percent Effect” value does the source give for `Cc1nc(NC2CCCC2)cc(C2CCN2C(=O)c2ccccc2)n1` (stereo unspecified) here?
A: 4.339%

Q: Which “Percent Effect” value does the source give for `NC(=O)C1CCCN(C(=O)c2ccc(-n3ccnc3)cc2)C1` (stereo unspecified) here?
A: 0.2074%

Q: With `Cc1cc(C(=O)NCC2OCCc3cn(CC4CC4)nc32)c(C)[nH]1` (stereo unspecified) as the compound, how does the “Percent Effect” value read?
A: 99.34%

Q: `CCCc1n[nH]c(C2CN(C(=O)Cc3ccc(C)nc3)CCO2)n1` (stereo unspecified) was tested. Which “Percent Effect” value did it give?
A: -3.481%

Q: How did the “Percent Effect” value turn out when `CCN(C(=O)c1c(Cl)cnn1CC)C(C)C(N)=O` (stereo unspecified) was run?
A: -13.9%

Q: Which “Percent Effect” value does the source give for `CC(C)NC(=O)NC[C@H]1OC[C@@H](NCc2cccs2)[C@@H]1O` here?
A: 11.97%

Q: With `O=C(Nc1cc(F)ccc1OCC1CCCO1)NC1CC1` (stereo unspecified) as the compound, how does the “Percent Effect” value read?
A: 110.8%
